In the library only some 3.3% were active in any assay of this set; here they are far more common.
Calb FLC = affects C. albicans growth with fluconazole. hit rate 0.57% among 300,000. C. albicans CaCi-2 (fluconazole-resistant clinical isolate) + fluconazole, Alamar Blue growth, 48 h. growth inhibition, % (no concentration beside the values);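 active means growth inhibition above about 58% in most replicates, limit read from the data, passing the limit was not always enough; inconclusive means exactly half the replicates above a set limit; inactive means most replicates below a set limit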;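 further: all wells also contain fluconazole at 8 µg/ml as a sub-toxic cotreatment; 0% = median of DMSO wells and 100% = median of geldanamycin control wells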
Efflux pump mplx = blocks antifungal efflux pumps in multiplex yeast assay; S. cerevisiae Candida pump triplex, Nile Red efflux; inhibition, % at 10 µM; hit rate 0.44% among 330,000;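 active means plate passing quality check with inhibition over a set limit, or well fluorescence over plate mean plus 4 SD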;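 further: Nile Red retained in pooled yeast measured as flow cytometry median fluorescence; 0% = buffer negative control and 100% = Enniatin B positive control; higher means more Nile Red kept so more efflux inhibition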
Cl transport mod = modulates chloride dependent transport by human KCC2. KCC2 cells, thallium flux FluoZin-2 fluorescence. AID 1456. B-score of Tl+ flux slope (higher = more flux/activation; lower = inhibition) at 10 µM. hit rate 2.2% among 190,000;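 active means thallium flux slope and its plate-corrected score both differing from the plate sample mean at a set confidence after two filtering rounds, in either direction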;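 further: slope of fluorescence scaled to starting intensity during 10 to 20 s after thallium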
PHOSPHO1 inh = blocks human PHOSPHO1 phosphatase activity; AID 1565; recombinant PHOSPHO1, absorbance phosphatase assay; hit rate 1.1% among 290,000; inhibition, % at 13.3 µM; in the data active means inhibition above about 60%
Target sequence (Q8TCT1 whole entry, looked up): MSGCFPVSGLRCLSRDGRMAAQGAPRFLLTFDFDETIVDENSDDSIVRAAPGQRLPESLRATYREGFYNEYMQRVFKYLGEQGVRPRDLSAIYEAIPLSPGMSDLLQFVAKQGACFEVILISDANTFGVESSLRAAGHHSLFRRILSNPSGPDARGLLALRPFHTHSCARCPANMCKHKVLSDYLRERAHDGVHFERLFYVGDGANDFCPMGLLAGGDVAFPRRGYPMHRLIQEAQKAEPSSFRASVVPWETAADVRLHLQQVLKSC
H9c2 protect = modulators protecting cardiomyocytes from myocardial damage; protection from H2O2 cell death, % at 20 µM; H9c2 cardiomyocytes, H2O2 injury protection, ATPLite, 2 h; hit rate 0.63% among 360,000;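 active means compounds giving at least 50% protection of heart cells from peroxide-induced death in the single-dose screen, raw or plate-pattern-corrected value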;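 further: 0% = DMSO wells with peroxide and 100% = DMSO wells without peroxide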
KCC2 secondary = confirmation of human KCC2 transport modulators; shares compounds with Cl transport mod; HEK293-KCC2, thallium flux, FluoZin2 fluorescence; stronger effect = higher value; hit rate 15% among 3,700; normalised thallium flux (F/F0 slope) at 10 µM;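 active means thallium flux slope above the same plate's solvent-only control mean plus 3 SD; inconclusive means the two replicate wells disagree; inactive means no significant difference from solvent-only control wells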
KCC2 bumet counter = thallium flux despite bumetanide block in KCC2 cells, secondary assay 3 | shares compounds with Cl transport mod | HEK293-KCC2 + bumetanide/ouabain, thallium flux FluoZin2; stronger effect = higher value | normalized thallium flux at 10 µM | hit rate 49% among 3,700;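 active means thallium entry rate above the same plate's blocked-transporter control wells by more than 3 SD; inconclusive means the two repeat wells disagree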;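 further: raw slope of fluorescence over initial fluorescence between 10 and 20 s after thallium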
KCC2 sec2 = KCC2 (human) modulation, second secondary assay | shares compounds with Cl transport mod | HEK293-KCC2, thallium flux FluoZin2 fluorescence; actives lie on both sides; F/F0 rise rate, 10–20 s post-thallium | normalized thallium flux at 10 µM | hit rate 23% among 3,700;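 active means thallium flux slope more than 3 SD above or below the plate's solvent-only control mean, mostly below; inconclusive means the two repeat wells disagreed; inactive means no significant shift from solvent-only controls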;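 further: raw slope with 0.1% DMSO as baseline and bumetanide as block control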
HEK293 Tl flux = counter-screen for KCC2 modulators: effect in parental HEK293 cells; shares compounds with Cl transport mod; thallium flux FluoZin2, ouabain; baseline-ratio fluorescence slope, 10–20 s after thallium; thallium flux rate (normalised fluorescence) at 10 µM; hit rate 46% among 3,700;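 active means thallium flux rate significantly above the same plate's solvent-only control wells, beyond their mean plus 3 SD; inconclusive means the two replicate wells gave conflicting results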
KCC2 ouabain = KCC2 (human) modulation, ouabain retest; hit rate 48% among 3,700; HEK293-KCC2, thallium flux FluoZin2 fluorescence; bidirectional: low = inhibitor, high = activator; raw Tl+ flux slope (below DMSO = inhibition, above = activation) at 10 µM; shares compounds with Cl transport mod;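 active means thallium flux slope beyond 3 SD from same-plate DMSO control mean in most replicates, usually higher, sometimes lower; inconclusive means repeat tests gave conflicting results; inactive means no significant difference from controls in most replicates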;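 further: slope of initial-normalized fluorescence between seconds 10 and 20 after thallium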
HEK293 Tl flux2 = acts in parental HEK cells, second KCC2 counter-screen; shares compounds with Cl transport mod; HEK293 parental, thallium flux FluoZin-2 fluorescence slope; thallium flux slope at 10 µM; hit rate 33% among 3,700; AID 1718;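 active means thallium flux slope above the same plate's solvent-control mean plus 3 SD in both duplicate wells; inconclusive means duplicate wells that disagreed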;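 further: run without ouabain in cells lacking the KCC2 cotransporter; slope of fluorescence scaled to its starting value between 10 and 20 s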
The depositor's hits bear a star.

Cc1ccn(C)c(=N)c1 was read as Calb FLC -2.9, Efflux pump mplx -0.1, PHOSPHO1 inh 11.7 and H9c2 protect -6.8.
Screening CC(=O)Nc1ccc(SC[C@H](CC(C)C)N2CCN(CCc3ccccc3)CCC2=O)cc1 returned Calb FLC -7.1, Efflux pump mplx 0.3, Cl transport mod -3.79*, PHOSPHO1 inh 39.7, H9c2 protect 2.7, KCC2 secondary 0.00963, KCC2 bumet counter 0.00567, KCC2 sec2 0.0333, HEK293 Tl flux 0.00694, KCC2 ouabain 0.0189 and HEK293 Tl flux2 0.0106.
Screening CCCCC(=O)N1C/C=C\C(c2ccc(OC)cc2)N(Cc2ccc(F)cc2)C(=O)C1 (centres undefined) returned Calb FLC -5.1, Efflux pump mplx -0.1, Cl transport mod -2.77*, PHOSPHO1 inh 34.3, H9c2 protect -0.8, KCC2 secondary 0.00878, KCC2 bumet counter 0.00505, KCC2 sec2 0.033, HEK293 Tl flux 0.00757, KCC2 ouabain 0.019 and HEK293 Tl flux2 0.0109.
For Cc1cc2nnc(SCC(=O)Nc3cc(S(=O)(=O)N4CCOCC4)ccc3Cl)n2c2ccccc12 the results were Calb FLC -4.7, Efflux pump mplx 0.1, Cl transport mod -4.7*, PHOSPHO1 inh -29.5, H9c2 protect 5.9, KCC2 secondary 0.00573, KCC2 bumet counter inconclusive, KCC2 sec2 0.0236*, HEK293 Tl flux 0.00571*, KCC2 ouabain 0.0131* and HEK293 Tl flux2 0.00819*.
`CCOc1ccc(N=C2NC(=O)S/C2=C\c2ccc(N(C)C)cc2)cc1` gave Calb FLC -1.1, Efflux pump mplx 0.5, PHOSPHO1 inh 8.9 and H9c2 protect -7.7.
Screening O=C(O)C1=CC[C@@H](c2ccc(Cl)cc2)N(S(=O)(=O)c2ccc(Cl)cc2)[C@H]1c1cccc(Cl)c1 returned Efflux pump mplx 0.0 and H9c2 protect -5.6.
For O=C(NCC(c1cccs1)N1CCOCC1)C1CCN(S(=O)(=O)c2cccc(C(F)(F)F)c2)CC1 (centres undefined) the results were Calb FLC 4.9, Efflux pump mplx -0.1 and H9c2 protect -2.0.
For C[C@@]12C(=O)N(c3ccc(Br)cc3)C(=O)N1[C@@H]1c3ccccc3OC[C@@H]1[C@H]2c1ccccc1 the results were Efflux pump mplx -0.2 and H9c2 protect 12.6.
For COc1ccc(Nc2nnc(SCC(=O)NC3CCCC3)s2)cc1 the results were H9c2 protect -4.1.
Screening O=S(=O)(Nc1ncccn1)c1ccc(NC(=S)Nc2ccccc2Cl)cc1 returned Calb FLC 7.2, Efflux pump mplx 0.1, Cl transport mod 0.545, PHOSPHO1 inh 20.3 and H9c2 protect -3.3.
`O=C(COC(=O)C1CC2CCCC(C1)C2=O)Nc1ccccc1` (centres undefined) gave Efflux pump mplx 0.2 and H9c2 protect -2.0.
For O=C(Nc1cccc(-c2nnn(CC(=O)N3CCc4ccccc4C3)n2)c1)C1CCC1 the results were Calb FLC -6.6, Efflux pump mplx -0.1, PHOSPHO1 inh 23.3, H9c2 protect 4.2, KCC2 secondary 0.0166, KCC2 bumet counter 0.00429, KCC2 sec2 inconclusive, HEK293 Tl flux inconclusive, KCC2 ouabain 0.0135* and HEK293 Tl flux2 0.0103.

Screens as filed in PubChem BioAssay.
